# Results: ChEMBL document CHEMBL1157539, “Thousands of chemical starting points for antimalarial lead identification” (Nature, 2010)
# Legend:
# Type in all cases: functional
# [1] = tested on: Plasmodium falciparum; assay: GSK_TCMDC: Inhibition of Plasmodium falciparum 3D7 in whole red blood cells, using parasite LDH activity as an index of growth. Test compounds present at 2uM
# [2] = tested on: Plasmodium falciparum; assay: GSK_TCMDC: Inhibition of Plasmodium falciparum Dd2 in whole red blood cells, using parasite LDH activity as an index of growth. Test compounds present at 2uM
# [3] = tested on: HepG2; assay: GSK_TCMDC: Percent inhibition of human HepG2 cell line. Test compounds present at 10uM.
compound,measurement,setting,value
Cc1ccccc1C1CCN(c2ncc(C(=O)Nc3ccccc3)cc2Cl)CC1.O=C(O)C(F)(F)F,Inhibition,[1],83%
same,Inhibition,[2],83%
same,Inhibition,[3],29%
CCCNCc1ccc(-c2ccc(CN(C(=O)c3nn(-c4ccccc4)nc3C)C(C)CN(C)C)cc2)nc1.O=C(O)C(F)(F)F (configuration not stated),Inhibition,[1],95%
same,Inhibition,[2],95%
same,Inhibition,[3],27%
O=C(c1cc(-c2ccccc2O)on1)N1CCN(C(c2ccccc2)c2ccccc2)CC1,Inhibition,[1],97%
same,Inhibition,[2],88%
same,Inhibition,[3],12%
CC(c1cccc(S(=O)(=O)NCc2cccc(C(F)(F)F)c2)c1)N1CCC(N2CCCCC2)CC1 (configuration not stated),Inhibition,[1],99%
same,Inhibition,[2],35%
same,Inhibition,[3],37%
O=C(O)C(F)(F)F.O=c1[nH]ccc2nc(N[C@@H]3CCCNC3)nc(Nc3ccc(S(=O)(=O)N4CCOCC4)cc3)c12,Inhibition,[1],96%
same,Inhibition,[2],99%
same,Inhibition,[3],13%
CN(C)CCCOc1ccccc1CN1CC[C@H](NC(=O)c2ccc(Cl)c(Cl)c2)C1.O=C(O)C(F)(F)F,Inhibition,[1],94%
same,Inhibition,[2],54%
same,Inhibition,[3],42%
CCN(CC)CCOc1c(Cl)cc(Cl)cc1CNCCCNc1cc(=O)c2ccccc2[nH]1,Inhibition,[1],97%
same,Inhibition,[2],6%
same,Inhibition,[3],11%
COC(=O)c1sc(-c2ccc(Cl)cc2)cc1N(CCCN1CCC(N2CCCCC2)CC1)S(=O)(=O)c1ccc(C)cc1,Inhibition,[1],100%
same,Inhibition,[2],86%
same,Inhibition,[3],25%
COc1cc2nc(NCC3CCN(C(=O)c4ccc(-c5ccc(C(=O)N(C)C)cc5C)cc4)CC3)nc(N)c2cc1OC,Inhibition,[1],100%
same,Inhibition,[2],34%
same,Inhibition,[3],2%
O=C(Nc1cccc(-c2nn3ccccc3c2-c2ccnc(Nc3ccc(Cc4ccncc4)cc3)n2)c1)c1c(F)cccc1F,Inhibition,[1],97%
same,Inhibition,[2],97%
same,Inhibition,[3],43%
CCCCCOc1c(CCC)cc(Cc2cnc(N)nc2N)cc1CCC,Inhibition,[1],94%
same,Inhibition,[2],0%
same,Inhibition,[3],58%
O=C(c1ccccc1)N1CCC(CN2CCOC(c3ccccc3)(c3ccccc3)C2)CC1,Inhibition,[1],94%
same,Inhibition,[2],95%
same,Inhibition,[3],14%
Cl.O=C(NCCCCN1CCC(c2ccc3c(c2O)CCCC3)CC1)c1ccc(NC(=O)c2ccc(Cl)cc2)cc1,Inhibition,[1],100%
same,Inhibition,[2],100%
same,Inhibition,[3],99%
CCCCCCN1CCCN(Cc2ccc(C(=O)Nc3ccc(C)c(F)c3)cc2)CC1.O=C(O)C(F)(F)F,Inhibition,[1],92%
same,Inhibition,[2],58%
same,Inhibition,[3],47%
O=C(NCC1CC1)C1CCN(C(c2ccccc2)c2nc3ccccc3s2)CC1 (configuration not stated),Inhibition,[1],92%
same,Inhibition,[2],49%
same,Inhibition,[3],0%
Cc1ccc(NC(=N)Nc2ncccc2OCc2c(F)cccc2Cl)cc1,Inhibition,[1],86%
same,Inhibition,[2],54%
same,Inhibition,[3],78%
Cc1ccc(O)c(-c2cc(C(=O)Nc3ccc(S(=O)(=O)N4CCCCC4)cc3)[nH]n2)c1,Inhibition,[1],94%
same,Inhibition,[2],98%
same,Inhibition,[3],31%
CC(C)(C)c1cc(C(=O)Nc2cccnc2)cc(C(=O)Nc2cccnc2)c1,Inhibition,[1],95%
same,Inhibition,[2],35%
same,Inhibition,[3],0%
CNC(=O)c1cc(S(=O)(=O)N2CCN(c3ccccn3)CC2)c(C)s1,Inhibition,[1],91%
same,Inhibition,[2],52%
same,Inhibition,[3],0%
CCCC(=O)Nc1ccc(OCCCCN(Cc2ccccc2C(F)(F)F)c2ccc(C(F)(F)F)c(C#N)c2)cc1,Inhibition,[1],94%
same,Inhibition,[2],94%
same,Inhibition,[3],6%
CN1CCN(CC(O)CNC(=O)Nc2ccc(Cl)cc2)CC1.O=C(O)C(F)(F)F (configuration not stated),Inhibition,[1],99%
same,Inhibition,[2],98%
same,Inhibition,[3],1%
O=C(O)C(F)(F)F.O=S(=O)(NCCN1CCCC1)c1ccc(-c2ccccc2CNC2Cc3ccccc3C2)cc1,Inhibition,[1],95%
same,Inhibition,[2],67%
same,Inhibition,[3],19%
COc1cc(Br)c(S(=O)(=O)n2cc(CN3CCC(N)CC3)c3cc(Cl)ccc32)cc1OC.O=C(O)C(F)(F)F,Inhibition,[1],99%
same,Inhibition,[2],32%
same,Inhibition,[3],27%
Cl.Fc1cc(CN2CCCC2)ccc1OCCCN1CCN(c2cccc(Cl)c2Cl)CC1,Inhibition,[1],82%
same,Inhibition,[2],15%
same,Inhibition,[3],67%
O=C(C1CCN(C(c2ccccc2)c2ccc(Cl)c(Cl)c2)CC1)N1CC=CC1 (configuration not stated),Inhibition,[1],89%
same,Inhibition,[2],84%
same,Inhibition,[3],1%
Cl.Nc1c2ccccc2nc2cc([N+](=O)[O-])ccc12,Inhibition,[1],98%
same,Inhibition,[2],26%
same,Inhibition,[3],92%
CN(C)c1ccc(C2(c3ccccc3)N=C(N)N(CCCc3ccccc3)C2=O)cc1.O=C(O)C(F)(F)F (configuration not stated),Inhibition,[1],99%
same,Inhibition,[2],97%
same,Inhibition,[3],4%
COc1ccc2nccc(N3CCC(NCCNCc4ccc5c(n4)NC(=O)CO5)C3)c2n1.Cl (configuration not stated),Inhibition,[1],100%
same,Inhibition,[2],47%
same,Inhibition,[3],0%
Cc1cc(=O)c(C2CCC(c3ccc(Cl)cc3)CC2)c(C)[nH]1 (configuration not stated),Inhibition,[1],88%
same,Inhibition,[2],70%
same,Inhibition,[3],0%
CCCCn1c(=N)c(C(=O)NCc2cccnc2)cc2c(=O)n3cccc(C)c3nc21,Inhibition,[1],100%
same,Inhibition,[2],47%
same,Inhibition,[3],7%
Cc1cc(N(C)CCCN2CCCCC2)nc(Nc2ccc(Cl)cc2)n1.Cl,Inhibition,[1],100%
same,Inhibition,[2],82%
same,Inhibition,[3],7%
CN(C)CCNCc1cccc(-c2cccc(-c3nc4ccccc4[nH]3)c2)c1.O=C(O)C(F)(F)F,Inhibition,[1],100%
same,Inhibition,[2],63%
same,Inhibition,[3],7%
CS(=O)(=O)Nc1cccc(-c2cnc3[nH]cc(-c4ccc(C(=O)O)c(F)c4)c3c2)c1,Inhibition,[1],99%
same,Inhibition,[2],76%
same,Inhibition,[3],27%
Cc1ccccc1C(O)CNc1ccnc(Nc2cccc(C#N)c2)n1 (configuration not stated),Inhibition,[1],94%
same,Inhibition,[2],12%
same,Inhibition,[3],22%
Cl.O=C(c1cccc(COc2ccc3c(c2)CCN(C2CCCC2)CC3)c1)N1CCN(c2ccncc2)CC1,Inhibition,[1],100%
same,Inhibition,[2],35%
same,Inhibition,[3],49%
Cc1cc(N/N=C/c2ccccc2[N+](=O)[O-])c2cc(F)ccc2n1,Inhibition,[1],100%
same,Inhibition,[2],100%
same,Inhibition,[3],18%
Cc1ccc(Nc2ccnc(Nc3ccc4c(c3)CS(=O)(=O)C4)n2)cc1O.Cl,Inhibition,[1],100%
same,Inhibition,[2],76%
same,Inhibition,[3],82%
COc1c(C2CCN(CCCCNC(=O)c3ccc(-c4ccc(NC(=O)C(F)(F)F)cc4)cc3)CC2)ccc2c1CCCC2,Inhibition,[1],86%
same,Inhibition,[2],33%
same,Inhibition,[3],95%
COc1cc2nc(Nc3ccc(N4CCOCC4)cc3)nc(N)c2cc1OC.Cl,Inhibition,[1],95%
same,Inhibition,[2],10%
same,Inhibition,[3],8%
COc1ccc2nccc(N3CCN(CCNCc4ccc5c(n4)NC(=O)CO5)CC3)c2n1.Cl,Inhibition,[1],98%
same,Inhibition,[2],12%
same,Inhibition,[3],10%
CCC(CC)(Cc1ccccc1)NC(=O)[C@H](CC(C)C)Nc1ccc(C#N)c2ccccc12.O=C(O)C(F)(F)F,Inhibition,[1],90%
same,Inhibition,[2],73%
same,Inhibition,[3],57%
CC(C)(C)c1ccc(CN(C[C@@H](O)CNS(=O)(=O)c2cc(Cl)cc(Cl)c2)C(C)(C)C)cc1.Cl,Inhibition,[1],98%
same,Inhibition,[2],94%
same,Inhibition,[3],74%
COc1ccc(Nc2nccc(-c3ccc4ccnc(NCCCCN)c4c3)n2)cc1,Inhibition,[1],95%
same,Inhibition,[2],47%
same,Inhibition,[3],15%
O=C(O)C(F)(F)F.O=C1CCCN1CCCNCc1ccc(-c2ccc(-c3nc4cc(C(F)(F)F)ccc4[nH]3)s2)cc1,Inhibition,[1],100%
same,Inhibition,[2],96%
same,Inhibition,[3],9%
O=C(NC1CC1)c1ccc(N2CCCCN2CCc2ccccc2)c(C(F)(F)F)c1.O=C(O)C(F)(F)F,Inhibition,[1],98%
same,Inhibition,[2],84%
same,Inhibition,[3],0%
CN(C)CCCn1cncc1-c1ccc2ncnc(Nc3ccc(OCc4ccccc4)cc3)c2c1,Inhibition,[1],100%
same,Inhibition,[2],100%
same,Inhibition,[3],37%
Cc1cc(C(=O)NC2CCN(Cc3ccccc3)CC2)ccc1-c1nc2cc(Cl)c(Cl)cc2[nH]1,Inhibition,[1],96%
same,Inhibition,[2],32%
same,Inhibition,[3],7%
Cn1c(-c2ccccc2)cc2c3c(N)nc(N)nc3ccc21,Inhibition,[1],100%
same,Inhibition,[2],30%
same,Inhibition,[3],27%
Cc1cc(=NN=Cc2ccccc2Cl)c2cccc(C)c2[nH]1,Inhibition,[1],97%
same,Inhibition,[2],98%
same,Inhibition,[3],10%
ON=C1CCc2cc(-c3cc(-c4ccc(OC5CCNCC5)cc4)oc3-c3ccncc3)ccc21,Inhibition,[1],100%
same,Inhibition,[2],99%
same,Inhibition,[3],34%
COc1ccc(CCNc2nc(NCc3ccccc3)c3cc(OC)c(OC)cc3n2)cc1OC,Inhibition,[1],100%
same,Inhibition,[2],91%
same,Inhibition,[3],46%
Cc1cc(N2Cc3ccccc3C2)nc(Nc2ccc(S(=O)(=O)N3CCOCC3)cc2)n1.Cl,Inhibition,[1],100%
same,Inhibition,[2],85%
same,Inhibition,[3],13%
CCOc1cc2ncnc(Nc3ccc(OCc4c(F)cccc4F)c(OC)c3)c2cc1OCC.Cl,Inhibition,[1],96%
same,Inhibition,[2],60%
same,Inhibition,[3],7%
Cc1nc(-c2ccc(-c3ccc(C(=O)Nc4ccc(C(C)C)c(OCCN(C)C)c4)cc3)c(C)c2)no1.O=C(O)C(=O)O,Inhibition,[1],99%
same,Inhibition,[2],45%
same,Inhibition,[3],49%
